Reference: PubChem BioAssay (NCATS)

Assay: qHTS profiling of the MIPE4 collection as inhibitors of Plasmodium falciparum (3D7) proliferation (AID 743344);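 note: scaled between DMSO vehicle wells and 0.29 µM artemisinin as full inhibition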
Details: P. falciparum 3D7 in erythrocytes, SYBR Green DNA fluorescence, 72 h; at 28.5 µM unless noted
Description: Plasmodium falciparum is a virulent malarial parasite that kills 1-2 million people worldwide each year. Transmitted by mosquitoes, the sporozoite form of the parasite enters the blood stream to infect hepatocytes, where they become merozoites that infect red blood cells (erythrocytes). Within erythrocytes, merozoites begin a […] cycle of growth and division, after which the parasite is released to infect new red blood cells. Gametocytes, which form within erythrocytes as well, circulate in the bloodstream and are ingested by the mosquito, thereby completing the life cycle. To profile malarial isolates for differential chemical responses and to identify inhibitors of malarial growth, an assay that measures P. falciparum growth and replication within erythrocytes was employed. This assay uses a DNA binding fluorescent dye (SYBR Green) to detect parasite DNA following cell lysis. Because mature erythrocytes lack DNA, only Plasmodium-derived DNA is detected.
The SYBR Green viability assay was adapted from a method described previously (Plouffe et al., 2008). For screening 3 ul culture medium was dispensed into 1536 well black clear bottom plates (Aurora Biotechnologies) using a Multidrop Combi (Thermo Fisher Scientific Inc.), 23 nL compounds in DMSO were added by a pin tool (Kalypsys), and 5 ul of erythrocytes infected with P. falciparum (0.3% parasitemia, 2.5% hematocrit final concentration) were added. The plates were incubated at 37 C in a humidified incubator in 5% CO2 for 72 h, and 2 ul lysis buffer (20 mM Tris HCl, 10 mM EDTA, 0.16% saponin, 1.6% triton X, 10X SYBR Green I supplied as 10,000X […] by Invitrogen) was added to each well. The plates were mixed for 25 sec with gentle shaking and incubated overnight at room temperature in the dark. The following morning, fluorescence intensity at 485(14) nm excitation and 535(25) nm emission wavelengths was measured on an EnVision (Perkin Elmer) plate reader. Plate reads were normalized relative to the control inhibitor (0.29 uM artemisinin) and vehicle (DMSO) wells present on each plate and then corrected by an algorithm using vehicle-only control plates at the beginning and end of the compound plate stack.

| SMILES | parasite growth, % of DMSO control |
| --- | --- |
| CC(=NNC(=S)N1CCC1)c1ccccn1 | 5.99% |
| NC[C@@H]1O[C@@H](O[C@H]2[C@@H](O)[C@H](O[C@@H]3[C@@H](O)[C@@H](N)C[C@H](N)[C@H]3O[C@H]3O[C@H](CN)[C@@H](O)[C@@H](O)[C@H]3N)O[C@H]2CO)[C@H](N)[C@@H](O)[C@@H]1O | 88% |
| CC[C@@H]1C=C(C)C[C@H](C)C[C@H](OC)[C@H]2O[C@@](O)(C(=O)C(=O)N3CCCC[C@@H]3C(=O)O[C@H](C(C)=C[C@@H]3CC[C@H](Cl)[C@H](OC)C3)[C@H](C)[C@@H](O)CC1=O)[C@H](C)C[C@H]2OC | 27.5% |
| CN(C)Cc1ccc(-c2nc3cccc4c3n2CCNC4=O)cc1 | 64% |
| CCn1c(C(=O)N(C2CC2)C2CC2)cc2c3c(ncn3C)c(Nc3cc(C)n(C)n3)nc21 | 9.81% |
| Cc1c[nH]c(C=C2C(=O)Nc3ccccc32)c1CCC(=O)O | 24.1% |
| CC(C)=CC[C@@H](O)C1=CC(=O)c2c(O)ccc(O)c2C1=O | 3.69% |
| O=c1[nH]cnc2c1ncn2[C@H]1CC[C@@H](CO)O1 | 178% |
| CCC(=O)O[C@]1(C(=O)CO)CC[C@H]2[C@@H]3CCC4=CC(=O)CC[C@]4(C)[C@@H]3CC[C@@]21C | 37.1% |
| O=C(NC1CCOCC1)c1ccc(-c2cc(-c3cn[nH]c3-c3ccccn3)ccn2)cc1 | 17.3% |
| CN(C[C@@H]1COCCO1)S(=O)(=O)Nc1ccc2ccc3ncc(-c4cnn(C)c4)cc3c(=O)c2c1 | 13.4% |
| C[N+]1(C)[C@@H]2CC(OC(=O)[C@H](CO)c3ccccc3)C[C@H]1[C@H]1O[C@@H]12 (stereo not given in full) | 93.9% |
| O=C1C(Cl)=C(NCCN2CCOCC2)C(=O)c2ncccc21 | 15.2% |
| CO[C@H]1C=CC=C(C)C(=O)NC2=CC(=O)C(NCCN(C)C)=C(C[C@@H](C)C[C@H](OC)[C@@H](O)[C@@H](C)C=C(C)[C@@H]1OC(N)=O)C2=O | 5.12% |
| CC[C@H]1OC(=O)[C@H](C)[C@@H](O[C@H]2C[C@@](C)(OC)[C@@H](O)[C@H](C)O2)[C@H](C)[C@@H](O[C@@H]2O[C@H](C)C[C@H](N(C)C)[C@@H]2O)[C@](C)(O)C[C@@H](C)CN(C)[C@H](C)[C@@H](O)[C@]1(C)O | 33.2% |
| NS(=O)(=O)c1cccc2c1C(=O)c1cccc(O)c1C2=O | 4.48% |
| CCN(CC)CCOc1ccc(C(=C(Cl)c2ccccc2)c2ccccc2)cc1 | 5.06% |
| COc1cc(N2CCC(N3CCN(C)CC3)CC2)ccc1Nc1ncnc(Nc2ccccc2S(=O)(=O)C(C)C)n1 | 8.76% |
| COc1ccc(-n2c(C)c([N+](=O)[O-])c3ccc(O)cc32)cc1 | 80.7% |
| COc1cc2ncnc(-n3nc(-c4ccccn4)nc3N)c2cc1OC | 15.5% |

| SMILES | parasite growth, % of DMSO control |
| --- | --- |
| CN[C@@H](C)C(=O)N[C@H]1CN(C(=O)CC(C)C)CC[C@H]2CC[C@@H](C(=O)NC(c3ccccc3)c3ccccc3)N2C1=O | 69.1% |
| O=C(NCc1ccncc1)C12C[C@H]3C[C@@H](C1)CC(c1ccc(Cl)cc1)(C3)C2 | 20% |
| CN(C)CCC=C1c2ccccc2COc2ccc(CC(=O)O)cc21 | 91.3% |
| COc1cc(O)c2c(c1)C(=O)c1cc(C)cc(O)c1C2=O | 81.1% [at 9.64 µM] |
| CC=CCC(C)C(O)C1C(=O)NC(CC)C(=O)N(C)CC(=O)N(C)C(CC(C)C)C(=O)NC(C(C)C)C(=O)N(C)C(CC(C)C)C(=O)NC(C)C(=O)NC(C)C(=O)N(C)C(CC(C)C)C(=O)N(C)C(CC(C)C)C(=O)N(C)C(C(C)C)C(=O)N1C (stereo not given) | 5.34% |
| NC(=O)NN=Cc1ccc([N+](=O)[O-])o1 | 13.6% |
| CC=CC[C@@H](C)C(=O)[C@H]1C(=O)N[C@@H](C(C)C)C(=O)N(C)CC(=O)N(C)[C@@H](CC(C)C)C(=O)N[C@@H](C(C)C)C(=O)N(C)[C@@H](CC(C)C)C(=O)N[C@@H](C)C(=O)N[C@H](C)C(=O)N(C)[C@@H](CC(C)C)C(=O)N(C)[C@@H](CC(C)C)C(=O)N(C)[C@@H](C(C)C)C(=O)N1C | 90.9% |
| Clc1ccc(CCC(Cn2ccnc2)Sc2c(Cl)cccc2Cl)cc1 (stereo not given) | 5.77% |
| CC(=O)N(C)C1(c2ccccc2)CCN(CCC[C@]2(c3ccc(Cl)c(Cl)c3)CCCN(C(=O)c3ccccc3)C2)CC1 | 6.96% |
| Cc1c(NC(=O)c2ccc(C(C)(C)C)cc2)cccc1-c1cn(C)c(=O)c(Nc2ccc(C(=O)N3CCOCC3)cc2)n1 | 5.68% |
| COC(=O)C1=CO[C@@H](O)[C@@H]2C(CO)=CC[C@@H]12 | 83% |
| O=c1cc(-c2cccc3c2Sc2ccccc2S3)oc(N2CCOCC2)c1 | 64.9% |
| COc1ccc(Cc2ccc(NC(N)=O)cc2)cc1-c1cccc(Cl)c1 | 61.7% |
| CCCCCN(C)CCC(O)(P(=O)(O)O)P(=O)(O)O | 92.2% |
| CC(C)(C)OC(=O)N[C@H]1CCCCCC=C[C@@H]2C[C@@]2(C(=O)NS(=O)(=O)C2CC2)NC(=O)[C@@H]2C[C@@H](OC(=O)N3Cc4cccc(F)c4C3)CN2C1=O | 11.7% |
| CN(C)c1cc(NC(=O)CNC(C)(C)C)c(O)c2c1C[C@@H]1C[C@H]3[C@H](N(C)C)C(=O)C(C(N)=O)=C(O)[C@@]3(O)C(=O)C1=C2O | 83% |
| Cn1cc(C=C2C(=O)Nc3cccnc32)c2ccccc21 | 42.6% |
| CC1(C)O[C@H]2C[C@@H]3[C@H]4CCC5=CC(=O)C=C[C@]5(C)[C@@]4(F)[C@@H](O)C[C@]3(C)[C@]2(C(=O)CO)O1 | 38.4% |
| C=CCc1ccc(O)c(-c2ccc(O)c(CC=C)c2)c1 | 22.1% |
| Clc1ccc(-c2nc3sccn3c2C=NOCc2ccc(Cl)c(Cl)c2)cc1 | 30.7% |
